PP5 primary: PP5 (human) phosphatase inhibition; P53041; purified PP5c, OMFP substrate fluorescence; inhibition, % at 6.7 µM; 0.18% of 320,000 active; AID 1987;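 active means inhibition above the campaign's mean inhibition across all tested compounds plus 3 SD, cut at about 9.5% in these data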;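 further: 0% = DMSO only and 100% = 100 µM cantharidin control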
Calb FLC: C. albicans growth modulation with fluconazole. C. albicans CaCi-2 (fluconazole-resistant clinical isolate) + fluconazole, Alamar Blue growth, 48 h. growth inhibition, % (no concentration beside the values). 0.57% of 300,000 active;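 active means growth inhibition above about 58% in most replicates, limit read from the data, passing the limit was not always enough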;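 further: all wells also contain fluconazole at 8 µg/ml as a sub-toxic cotreatment; 0% = median of DMSO wells and 100% = median of geldanamycin control wells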
Beta cell apopt: beta cell apoptosis inhibition; INS-1E cytokine-induced death, ATP luminescence, 48 h; percent of positive-control rescue, neutral wells zero; protection from apoptosis, % (test concentration not listed); 0.8% of 300,000 active;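 active means Every replicate reaches about 75%, or at least half do and their mean reaches it too, limit read from the data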;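 further: 0% = cytokine-treated negative control wells and 100% = positive control rescue; higher means more ATP so stronger rescue from cytokine killing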
PP1 inh: PP1-alpha (human) inhibition in PP5 counter-screen | purified PP1alpha, OMFP fluorescence | inhibition, % at 6.7 µM | 0.9% of 320,000 active | AID 2235;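 active means inhibition above the mean inhibition of all tested compounds plus 3 SD, computed separately for each screening campaign, cut at about 15% in these data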
Mdm2 MdmX PPI: human Mdm2/MdmX binding inhibition. SaOS-2 split-luciferase Mdm2/MdmX complementation, luminescence. inhibition, % at 8 µM. 3% of 330,000 active. AID 485346;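 active means inhibition of at least 50% at 8 µM in the primary screen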
CSC inhib: cancer stem cell inhibition. cancer stem cell-like cells viability, luminescence. inhibition, % at 7.5 µM. 1.1% of 300,000 active. AID 2717; in the data active means inhibition above about 75%; tested in HMLE shEcad cells
Mdm2 MdmX conf: confirmation of human Mdm2/MdmX interaction inhibitors | inhibition, % at 8 µM | shares compounds with Mdm2 MdmX PPI | Mdm2-MdmX binding, luminescent assay | 55% of 10,000 active; in the data active means inhibition above about 40%
FLuc counter: full-length luciferase inhibition in Mdm2/MdmX counter-screen | shares compounds with Mdm2 MdmX PPI | SaOS-2 full-length luciferase counterscreen, luminescence | inhibition, % at 8 µM | 77% of 6,200 active;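 active means mean inhibition at 8 µM reaching about 37%, which flags the compound as non-specific, limit read from the data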;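 further: p53-null SaOS-2 cells with luciferase driven by a doxycycline-inducible promoter; compound on cells about two nights before reading with doxycycline added after day one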
An asterisk follows results filed as active; u = inconclusive; x = not tested or not shown; + = active, no number. Rows were chosen to be rich in hits. Some 4.9% of all compounds tested hit in one or more screens of this group.

SMILES	PP5 primary	Calb FLC	Beta cell apopt	PP1 inh	Mdm2 MdmX PPI	CSC inhib	Mdm2 MdmX conf	others
NC(=S)N/N=C\c1c2ccccc2cc2ccccc12	2	x	3	1	x	14	x
Cc1ccc2oc(=O)c3cc(C(=O)NCCCN4CC(C)CC(C)C4)sc3c2c1 (stereo not drawn)	4	-5	6	7	50*	11	17
Cc1ccc(OCC(=O)N/N=C/c2cccn2C)cc1	1	-6	-8	-1	8	-19	x
CCc1cc(C(=O)Cc2ccc(F)cc2)c(O)cc1O	2	-39	-3	1	11	41	x
O=C1c2c(O)cccc2C(C2OC(CO)[C@@H](O)[C@H](O)[C@H]2O)c2cc(CO)cc(O)c21 (stereo partly drawn)	2	x	-13	-1	-20	-11	x
CCOc1ccccc1C(C(=O)NCCOC)N(CCOC)C(=O)Cn1nnc2ccccc21 (stereo not drawn)	2	3	-5	3	5	13	x
Cc1ccc(-c2nn3c(-c4ccco4)nnc3c3ccccc23)cc1S(=O)(=O)NCC1CCCO1 (stereo not drawn)	2	9	24	-2	53*	-10	39	FLuc counter=68*
C=CCNC(N)=S	0	-9	-8	1	26	-13	x
N#CCC(=O)N/N=C/c1cn(Cc2ccc(Cl)c(Cl)c2)c2ccccc12	0	-5	x	4	73*	10	47*	FLuc counter=53*
CCN(CC)C(=O)[C@H]1C[C@H](CC(=O)NCc2ccc(OC)c(OC)c2)C(=O)N2CCc3c([nH]c4cc(CCC(=O)N(C)C)ccc34)[C@]12C	x	x	x	x	10	x	x
COc1ccc(N2CC(O)=C(c3nc(-c4ccc(Br)cc4)cs3)C2=N)cc1	-1	-4	-6	4	71*	-10	54*	FLuc counter=75*
CCc1nnc(NC(=O)c2nc(S(=O)(=O)Cc3cccc(C)c3)ncc2Cl)s1	-7	14	-30	6	100*	110*	99*	FLuc counter=51*
CC1=CC(=O)C=C(C)C1=NOc1ccccc1[N+](=O)[O-]	-2	0	0	-3	72*	-16	14
Cc1cc(C(=O)N/N=C/c2cccs2)n[nH]1	3	-15	-7	-4	-20	-10	x
COc1ccc(Br)cc1/C=N/NC(=O)c1cc(Br)ccc1O	0	-1	-5	0	21	x	x
Cc1nc(CNC(=O)CC2C(=O)NCCN2Cc2ccc(F)cc2)cs1 (stereo not drawn)	x	4	5	x	10	-7	x
O=C(/C=C(/c1ccc(Cl)cc1)n1cncn1)c1ccccc1	2	-16	-2	1	18	x	x
CCOc1ncccc1C(=O)Nc1ccc(C(=O)Nc2ccc(OC)cc2)cc1	-3	x	4	7	72*	x	22
CCOCCOc1cccc(C(=O)NC(C)c2ccc3ccccc3c2)c1 (stereo not drawn)	1	-5	x	-2	7	-4	x
CCOC(=O)Cn1c(S(=O)(=O)Cc2ccc(F)cc2)nc(-c2ccccc2)c1-c1ccccc1	1	u	3	1	79*	20	56*	FLuc counter=63*
CC1CCN(CCCNC(=O)c2cc3c(s2)-c2ccccc2OC3)CC1	3	2	2	2	41	11	x
COc1ccc(C(=O)N/C(=C\c2cn(C)c3ccccc23)C(=O)NCCN2CCOCC2)cc1OC	-2	-13	6	-2	19	-8	x
CN(C)C(=O)N1CCC(C(=O)N2CCCC(C(=O)c3cccc4ccccc34)C2)CC1 (stereo not drawn)	-1	-15	-2	-1	8	x	x
O=C(NCCc1ccc(F)cc1)Nc1ccc([N+](=O)[O-])cc1	x	-28	11	x	-1	-2	x
CCNC(=O)NC(=O)C(C)OC(=O)[C@H](C)NS(=O)(=O)c1c(C)c(C)cc(C)c1C (stereo partly drawn)	-1	3	-2	-2	1	-5	x
SMILES	PP5 primary	Calb FLC	Beta cell apopt	PP1 inh	Mdm2 MdmX PPI	CSC inhib	Mdm2 MdmX conf	others
Cc1nc(Cc2nnc(SC(C)C(=O)Nc3cccc(C#N)c3)o2)cs1 (stereo not drawn)	-3	-5	-8	-6	33	-5	x
Cn1nnnc1SCc1ccc(C(=O)Nc2nccs2)cc1	2	17	-5	-2	-13	15	x
COc1ccccc1C(=O)NNC1=C(C(=O)C(F)(F)F)CCC1	-2	11	10	1	70*	-2	58*	FLuc counter=72*
CC1=CC(C)[C@H](/C=N/n2c(=O)[nH]c3c([nH]c4ccc(Br)cc43)c2=O)C(C)C1 (stereo partly drawn)	4	-7	61	-1	98*	+	18
CCOC(=O)C(C)Oc1cccc2c(=O)n(CC(=O)NCc3ccco3)ccc12 (stereo not drawn)	3	4	26	-1	51*	55	58*	FLuc counter=63*
Cc1cc(C)nc(Nc2cccc(C(F)(F)F)c2)n1	4	3	0	5	17	-9	x
O=C(Nc1ccc(NC(=O)c2ccc(Cl)c(S(=O)(=O)N3CCOCC3)c2)cc1)c1ccccc1	0	-3	-6	-1	58*	-10	45*	FLuc counter=48*
NC(=O)CC(NC(=O)c1ccc(Cl)cc1)C(=O)NCCc1ccc(S(N)(=O)=O)cc1 (stereo not drawn)	2	-2	-8	-4	-8	-22	x
COc1ccc(NS(=O)(=O)c2cc(NC(=O)c3ccco3)ccc2N2CCCC2)cc1	3	7	1	3	33	-7	x
O=C(Cc1c[nH]c2ccccc12)Nc1nnc(C2CC2)s1	2	-1	2	3	79*	24	65*	FLuc counter=84*
CC(=O)Nc1ccccc1/C=C/c1ccc2c(C)ccc(O)c2n1	-1	3	-5	3	7	-9	x
C/C(=N\NC(=O)c1cc(-c2cccnc2)nc2ccccc12)c1ccccc1O	1	-15	86*	-2	63*	x	51*	FLuc counter=39*
Cc1nc(NC(=O)/C=C/c2ccccc2)sc1C(=O)Nc1ccc(Cl)cc1	-1	27	3	5	50*	-11	40	FLuc counter=53*
CCOC(=O)CSc1nc2sc(C)c(C)c2c(=O)[nH]1	0	-2	1	-4	20	x	x
NCCCCCc1cn(CC(=O)NCCCCCCCCCCC(=O)N2CCNCC2)nn1	-1	x	4	-4	-16	-5	x
COC(=O)c1ccc(-n2c(C)cc(C(=O)COC(=O)CC3Sc4ccccc4NC3=O)c2C)cc1 (stereo not drawn)	4	7	1	10	-12	-11	x
CCN(CC)S(=O)(=O)c1ccc(OC(C)C)c(NC(=O)c2c3c(nc4ccccc24)CCN(Cc2ccccc2)C3)c1	0	-6	14	9	55*	x	54*	FLuc counter=80*
CC(C)n1c(=O)n(CC(=O)NCC2CCCO2)c(=O)c2c3c(sc21)COC(C)(C)C3 (stereo not drawn)	1	2	-1	-2	7	2	x

From PubChem
